# Assay results as given in PubChem BioAssay (NCI).
# Compounds without any hit were thinned out: in the full panel of roughly 83,000, 20% have a hit.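 The test compound was applied at a single concentration to cells in 96-well plates for 48 hours, and percent growth was recorded.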 A number with no mark means an inactive call. Calls of active or inactive are those of the source. Rule for the calls: active = growth percent below 10; inactive = the rest.
# Assays:
# Test in all cases: NCI-60 one-dose screen, 48 h (100 = growth as untreated, 0 = no growth, -100 = all killed)
# Settings in all cases: 10 µM unless noted
# NCI-H23 lung = test system: NCI-H23 lung
# NCI-H226 lung = test system: NCI-H226 lung
# NCI-H322M lung = test system: NCI-H322M lung
# HOP-62 NSCLC = test system: HOP-62 NSCLC
# NCI-H460 lung = test system: NCI-H460 lung
# HOP-92 NSCLC = test system: HOP-92 NSCLC
# NCI-H522 lung = test system: NCI-H522 lung
# A549/ATCC NSCLC = test system: A549/ATCC NSCLC
# 786-0 renal = test system: 786-0 renal
# COLO 205 colon = test system: COLO 205 colon
SMILES,growth (NCI-H23 lung),growth (NCI-H226 lung),growth (NCI-H322M lung),growth (HOP-62 NSCLC),growth (NCI-H460 lung),growth (HOP-92 NSCLC),growth (NCI-H522 lung),growth (A549/ATCC NSCLC),growth (786-0 renal),growth (COLO 205 colon)
CC(C)n1cnc2c(Nc3cccc(Cl)c3)nc(N[C@H]3CCCC[C@@H]3N)nc21,61.7%,68.6%,66.4%,42.8%,45.7%,26.8%,38.7%,55.7%,45.7%,26.4%
CC(=O)N1CCN(c2ccc(OCC3CO[C@](Cn4ccnc4)(c4ccc(Cl)cc4Cl)O3)cc2)CC1 (stereo not given in full),78.3%,58.7%,93.6%,74.4%,96.4%,61.4%,82.4%,85.2%,77.6%,86.9%
NC1CCN(c2nc(Nc3cccc(C(F)(F)F)c3)c3c(=O)[nH]ccc3n2)CC1,-58.9% (active),-62.5% (active),-12.7% (active),-58.8% (active),-59.1% (active),-61.5% (active),-85.3% (active),-52.2% (active),-97.7% (active),-61.1% (active)
CC(=O)O.CN1[CH-]N(Cc2ccc(C#N)cc2)c2ccccc21.[Ag+],105%,103%,105%,108%,97.9%,116%,-89.1% (active),68%,103%,54%
COc1cccc2c(=O)c3c(sc12)c(N1CCNCC1)nc1ccccc13,77.3%,88.2%,92.8%,81%,-55.1% (active),51.7%,77.2%,48.6%,78.9%,30.9%
CCOC(=O)c1sc2ncc(-c3ccc(C)cc3)n2c1C,83%,78.2%,92.6%,87.9%,101%,83.9%,86.2%,97.3%,106%,99.7%
CC1Cc2ccccc2N1NC(=O)c1ccc(Cl)c(S(N)(=O)=O)c1 (stereo not given),96.8%,97.8%,95.2%,95.8%,111%,44.9%,88%,107%,96.6%,108%
COc1nc2ccc(C)cc2cc1-c1nc2c(cnn2-c2ccc(Br)cc2)c(=O)[nH]1,44.9%,57.5%,72.7%,45.5%,27.1%,51.6%,3.48% (active),57.7%,41.5%,74.2%
Clc1ccc2c(c1)N(CCCN1CCCC1)c1ccccc1S2,62.5%,88.2%,36.3%,56.4%,30%,-4.23% (active),71.1%,58.6%,45.1%,-30.8% (active)
O=c1c2cccc(F)c2sc2c(NCCCNCCO)nc3ccccc3c12,49.9%,58%,44%,45.3%,-40.4% (active),15.4%,44.4%,26.9%,48.5%,-44.4% (active)
NC1=C(c2nn[nH]n2)C(c2ccccc2Cl)c2ccc3ccccc3c2O1 (stereo not given),76.3%,76.8%,89.9%,66.5%,87.5%,69.7%,35.5%,83.3%,82.7%,86.8%
O=c1ccc(N=Nc2ccc([N+](=O)[O-])cc2)ccc1O,2.17% (active),16.6%,17.6%,33%,17.8%,47.5%,14%,31.5%,42.3%,16.7%
CC1(C)C2CC1C1(/C=N/NC(N)=S)C(C2)C(C#N)(C#N)C1(C#N)C#N (stereo not given),89.4%,109%,98%,108%,98.9%,55.5%,-60.7% (active),96.4%,81.7%,65.4%
CNC(C)[C@H]1CCC2C3CCC4C[C@@H](N(C)C(=O)c5ccccc5)CC[C@]4(C)C3CC[C@@]21C (stereo not given in full),40.9%,80.3%,12.6%,38.4%,-7.41% (active),19.2%,69.5%,39.9%,40.1%,-79.3% (active)
C#C[C@]1(O)CC[C@H]2[C@@H]3CC=C4c5sc(Nc6ccccc6)nc5CC[C@]4(C)[C@H]3CC[C@@]21C,39.1%,62.7%,48%,35.5%,20.5%,53.4%,43.3%,52.9%,-36.5% (active),10.1%
CCn1cnc2c1c(=O)[nH]c(=O)n2CC1CCC(CNS(=O)(=O)c2ccc(OC3CCOCC3)c(F)c2)CC1 (stereo not given),57.5%,55.7%,66.7%,36.5%,72.6%,31%,39.4%,54.9%,47.4%,45.3%
CCOC(=O)c1cn2ncnc(Oc3ccc(NC(=O)NCCN(C)C)c(Cl)c3)c2c1C,75.5%,93.2%,90.5%,95.3%,103%,44.8%,87.9%,92.4%,76.1%,55.9%
O=C(Nc1ccc(F)cc1F)c1cc(F)ccc1O,-6.29% (active),4.02% (active),-6.69% (active),16.4%,7.51% (active),-29.9% (active),-6.24% (active),18%,13.3%,81.1%
CN1CCN(c2ccc(-c3ccc4ncc(C#N)c(Nc5ccc(F)c(Cl)c5)c4c3)cc2)CC1,77.4%,86.8%,19.7%,65.9%,27%,63.5%,33.3%,45.6%,45.4%,47.5%
NS(=O)(=O)c1ccc(N=Nc2ccc(-c3nn4cc(-c5ccccc5)nc4s3)cc2)cc1,97.1%,99.9%,103%,83%,113%,105%,89.9%,96.9%,94.6%,100%
C(=N/Nc1ncnc2nc[nH]c12)/c1ccccn1,47.6%,39.9%,22.4%,23.6%,55.8%,19.4%,35.7%,35.2%,21.4%,26.1%
CN1CCN(c2ccc(-c3ccc4ncc(C#N)c(Nc5ccc(F)c(Cl)c5)c4c3)cn2)CC1,79%,84.2%,16.8%,68.7%,26.9%,57.9%,39.1%,51.3%,52.9%,57.1%
Cc1c(C(=O)/C=C/Nc2c(Cl)cc(S(N)(=O)=O)cc2Cl)sc2nc3ccccc3n12,99.8%,99.6%,107%,107%,104%,111%,89.9%,103%,107%,110%
O=c1[nH][n+](-c2ccc(Br)cc2)no1,88.8%,72.5%,72.2%,75.5%,28.3%,84.1%,49.3%,48.1%,59%,56.2%
C[C@H]1[C@H]2[C@H]3CC[C@@H]4[C@@]5(C)CC[C@H](O)C(C)(C)[C@@H]5CC[C@@]4(C)[C@]3(C)CC[C@]23CO[C@]1(C)[C@@H](C(=O)/C=C\c1cccnc1)C3,59.5%,76.6%,88.4%,81.7%,40.7%,79.1%,38%,57.8%,63.6%,56.3%
COc1ccc(C(Cc2ccccc2)NCCN2CCOCC2)cc1 (stereo not given),100%,109%,95.7%,93.1%,107%,106%,71.1%,97.8%,89.4%,96.1%
